Mac1 fbg inh: inhibitors of human CD11b/CD18 binding to fibrinogen | 0.54% of 93,000 active | K562 CD11b/CD18 adhesion to fibrinogen, ATPlite luminescence; Mn2+ added to activate the integrin | inhibition, % at 10 µM;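 active = primary inhibition of 50% or more at 10 µM, then 40% or more on retest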
Phagocytosis inh: macrophage phagocytosis inhibition; 0.07% of 110,000 active; AID 1029; inhibition, % at 5 µM; J774A.1 macrophage IgG-bead phagocytosis, imaging;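 active = inhibition above the mean of the plate negative controls plus 5 SD, cut at about 13% in these data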;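 note: phagocytic index as fraction of beads internalized from green versus red external bead signal; plate controls were DMSO negative control for no effect and cytochalasin-D positive control for full effect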
MRP reversal: MRP-mediated drug resistance reversal. H69AR cells + 2 uM doxorubicin, CellTiter-Glo, 72 h. 0.04% of 85,000 active. differential viability (reversal), % at 10 µM;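 active = viability drop by adding the cancer drug above about 55%, with treated viability meeting a 40% cutoff, limit read from the data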;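 note: viability without doxorubicin minus viability with 2 µM doxorubicin for each compound; larger differential means the compound sensitizes cells more to doxorubicin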
Smad3 inh: inhibitors of human Smad3 transcription factor binding; TR-FRET Smad3/Dy647-FoxH1 peptide binding, europium anti-His; P84022; 0.29% of 88,000 active; inhibition, % at 25 µM;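 active = compounds that reduce the energy-transfer binding signal between the protein and its labelled peptide by more than half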;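 note: 0% = Smad3 plus labelled peptide maximal FRET and 100% = peptide-only background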
MRP-1 activ: activators of MRP-1; H69AR cells + doxorubicin, viability rescue, CellTiter-Glo; viability increase, % at 10 µM; 0.61% of 140,000 active;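 active = viability gain under doxorubicin at or above a set limit, the compound median plus 3 SD, cut at about 4.7% in these data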;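 note: MRP-1 overexpressing cells given doxorubicin 25 µM after compound pretreatment; 18-22 h compound pretreatment then 72 h with doxorubicin before readout; 0% = doxorubicin-only wells and 100% = vehicle-treated cells without doxorubicin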
CD11b adhes enh: enhancers of human CD11b/CD18 binding to fibrinogen. K562 CD11b/CD18 adhesion to fibrinogen, ATPlite luminescence. AID 1499. P05107+P11215. 0.07% of 93,000 active. activation, % at 10 µM;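 active = 10 µM primary screen giving 50% or more activity, confirmed by 40% or more on retest at that dose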
* marks the source's active call; other numbers are inactive results; [ ] = dose if it differs, or a comment. Shown are actives, neighbours in structure and some others; about 1.2% of the full set was active somewhere.

What do the screens show for `COc1ccc(S(=O)(=O)Nc2ccc(N(C)C(C)=O)cc2)cc1`?
Mac1 fbg inh: -24; Phagocytosis inh: 192*; MRP reversal: 13; Smad3 inh: -12; MRP-1 activ: -1; CD11b adhes enh: 0

What do the screens show for `CC1=NN(c2ccc(C)c(C)c2)C(=O)C1C(c1cccc(O)c1)C1C(=O)N(c2ccc(C)c(C)c2)N=C1C` (stereo unspecified)?
MRP-1 activ: -4

How did CCC(Sc1ccccn1)C(=O)Nc1nnc(C)s1 (stereo unspecified) do in these assays?
Mac1 fbg inh: 6; Phagocytosis inh: 10; MRP reversal: -5; Smad3 inh: 11; MRP-1 activ: 5; CD11b adhes enh: -7

What do the screens show for `O=C(CSc1nnc(Cn2nnc3ccccc32)o1)N(Cc1ccc(F)cc1)c1ccccc1`?
Mac1 fbg inh: 102*; Phagocytosis inh: -2; MRP reversal: -8; Smad3 inh: 8; MRP-1 activ: -4; CD11b adhes enh: -11

What do the screens show for `CCC1=C(C[C@H]2NCCc3ccccc32)C[C@H]2c3cc(OC)c(OC)cc3CCN2C1`?
Smad3 inh: 5

What do the screens show for `Cc1ccc(C(=O)Nc2nnc(C)s2)o1`?
Mac1 fbg inh: 10; Phagocytosis inh: -1; MRP-1 activ: 9.0*; CD11b adhes enh: 0

How did N#Cc1c(-c2ccco2)nc(SCC(=O)Nc2cccc(Cl)c2)[nH]c1=O do in these assays?
Mac1 fbg inh: 7; Phagocytosis inh: -3; MRP reversal: 8; Smad3 inh: 13; MRP-1 activ: 5.5*; CD11b adhes enh: -2

Results for COc1ccc(N(Cc2ccccc2)C(=O)CSc2nnc(Cn3nnc4ccccc43)o2)cc1 ?
Mac1 fbg inh: 21; Phagocytosis inh: 0; MRP reversal: 15; Smad3 inh: 1; MRP-1 activ: 0; CD11b adhes enh: -2

How did O=C(CSCc1ccccc1)N1CCN(Cc2ccc3c(c2)OCO3)CC1 do in these assays?
MRP reversal: 5; Smad3 inh: 2; MRP-1 activ: 0

What do the screens show for `CCCc1cc(=O)[nH]c(/N=C(/NC(=O)C(C)N2C(=O)c3ccccc3C2=O)Nc2ccccc2)n1` (stereo unspecified)?
Mac1 fbg inh: 26; Phagocytosis inh: -2; MRP reversal: -1; Smad3 inh: 53*; MRP-1 activ: -1; CD11b adhes enh: 16

What do the screens show for `CCN(CC)CCN(Cc1cc2cc(C)cc(C)c2[nH]c1=O)C(=S)NCc1ccco1`?
Phagocytosis inh: -8; MRP-1 activ: 23*

How did COC(=O)CN1C(=S)N(c2ccc(Cl)cc2)C(=O)C1CC(=O)Nc1ccc(F)cc1 (stereo unspecified) do in these assays?
Mac1 fbg inh: 11; Phagocytosis inh: -7; MRP-1 activ: -2; CD11b adhes enh: 9

What do the screens show for `COc1ccccc1-c1cc(C(=O)NC(C)c2ccccc2)no1` (stereo unspecified)?
Mac1 fbg inh: 18; Phagocytosis inh: -1; MRP reversal: -4; Smad3 inh: 2; MRP-1 activ: 5.1*; CD11b adhes enh: -2

How did COc1cc(-c2nc(-c3cccc(C)c3)no2)cc(OC)c1OC do in these assays?
MRP reversal: -3; Smad3 inh: -4; MRP-1 activ: 1

What do the screens show for `O=C(O)C[C@@H](C(=O)O)C1c2ccccc2-c2ccccc21`?
Smad3 inh: 7

How did c1ccc2sc(SCN(C3CCCCC3)C3CCCCC3)nc2c1 do in these assays?
Smad3 inh: 62*

Results for CC(C)N(N=Nc1ccc([N+](=O)[O-])cc1)C(C)C ?
Phagocytosis inh: -12; MRP-1 activ: 4.7*

Results for Cc1c(C)n(C)c2ccc(C(=O)NCc3cccs3)cc12 ?
Mac1 fbg inh: -1; Phagocytosis inh: 0; MRP reversal: 25; Smad3 inh: 8; MRP-1 activ: 5.5*; CD11b adhes enh: 1

How did O=C(CCCCl)NC1=NN(c2ccccc2)C(=O)C1 do in these assays?
Mac1 fbg inh: 9; MRP-1 activ: 7.3*; CD11b adhes enh: -4

Results for COc1ccc(C(=O)NCc2ccc3c(c2)OCO3)cc1S(=O)(=O)N(C)Cc1ccccc1 ?
Mac1 fbg inh: 16; MRP-1 activ: 7.3*; CD11b adhes enh: 1

How did Cc1cc(C)nc(N/N=C/c2cccc3ccccc23)n1 do in these assays?
MRP-1 activ: 5.7*

Results for CCC(NC(=O)Cn1cnc2c(=O)n(C)c(=O)n(C)c21)c1ccccc1 (stereo unspecified) ?
MRP reversal: 5; Smad3 inh: -3; MRP-1 activ: -3

How did CC1(C)S[C@H]2[C@H](C(=O)O)N=C(Cc3ccccc3)N2[C@H]1C(=O)O do in these assays?
Smad3 inh: 10

Results for COc1cc2c(=O)n(CC3CCCO3)c(=O)n(CC(=O)Nc3ccc(F)cc3F)c2cc1OC (stereo unspecified) ?
Mac1 fbg inh: -15; Phagocytosis inh: -1; MRP reversal: 7; Smad3 inh: -2; MRP-1 activ: -1; CD11b adhes enh: -2

What do the screens show for `Cc1cccc(S(=O)(=O)Nc2nc3ccccc3nc2Nc2ccc3c(c2)OCO3)c1`?
MRP-1 activ: 1

Results for Cc1cc(O)c(C(C)C)cc1N=Cc1ccccc1O ?
Smad3 inh: 9

What do the screens show for `C=CCSc1nc2ccccc2c(=O)n1Cc1ccco1`?
Smad3 inh: -5

What do the screens show for `NC(=O)NCc1ccc(Cl)cc1`?
Mac1 fbg inh: 6; MRP-1 activ: 1; CD11b adhes enh: -1

What do the screens show for `O=S(=O)(Nc1nc2ccccc2s1)c1ccc(Br)s1`?
Mac1 fbg inh: 101*; Phagocytosis inh: 0; MRP reversal: -12; Smad3 inh: 5; MRP-1 activ: -4; CD11b adhes enh: -12

How did Cn1c(N)c(C(=O)c2ccccc2)c(=O)n(C)c1=O do in these assays?
Mac1 fbg inh: 1; Phagocytosis inh: 0; MRP-1 activ: -1; CD11b adhes enh: 0

Results for Cc1c(C(N)=O)sc(N)c1C(=O)OC(C)C ?
Mac1 fbg inh: -7; Phagocytosis inh: 0; MRP reversal: -4; Smad3 inh: 4; MRP-1 activ: -2; CD11b adhes enh: 1

What do the screens show for `O=C1c2cccc(O)c2C(=O)c2c(O)cccc21`?
MRP reversal: -13; Smad3 inh: 12; MRP-1 activ: -3

How did Cc1nn(C)cc1/C=C1\SC(=S)NC1=O do in these assays?
Mac1 fbg inh: 19; Phagocytosis inh: 0; MRP-1 activ: -3; CD11b adhes enh: -3

How did CN(C)CCCn1c2c3ccccc3ccc2c2oc(=O)c3ccccc3c21 do in these assays?
Smad3 inh: 11

Results for COc1ccc(S(=O)(=O)N2CCCCC2)cc1 ?
Mac1 fbg inh: 8; Phagocytosis inh: 4; MRP reversal: 13; Smad3 inh: 5; MRP-1 activ: -1; CD11b adhes enh: 0

Source: PubChem (several laboratories)
